Source: PubChem BioAssay (NCI)
This is part of a sample that, as a whole, favours compounds with a hit. Of some 79,000 tested, about 15% had one in any assay. Unmarked numbers belong to inactive results. Activity calls are given as the source filed them. No stated cut-off is given here; in the data, active means growth inhibition above about 70%; inactive means the rest.

Experiment: NCI Yeast Anticancer Drug Screen. Data for the mlh1 rad18 strain (AID 175)
Conditions: S. cerevisiae mlh1 rad18 strain growth inhibition, hits give high values
Description: Growth inhibition of yeast strains with defined genetic alterations is measured as a screen for potential anti-cancer activity. Selected strains with alterations in DNA damage repair or cell cycle control were exposed to compounds and growth inhibition was measured relative to vehicle treated controls. The strain used in this assay is mlh1 rad18

[1] = at 5.0 µM (retest, dose inferred, filed as 0.5)
[2] = at 50.0 µM (retest, dose inferred, filed as 5.0)

With `CC(SCc1ccccc1)C(=O)O` (configuration not stated) the growth inhibition [1] was -2%, the growth inhibition [2] was 44% and the growth inhibition (at 50.0 µM) was -44.5%.

In the case of `COC(=O)c1ccccc1N=NN(C)CC1OC2OC(C)(C)OC2C1OC` (configuration not stated), the growth inhibition [1] is reported as 4%, the growth inhibition [2] is reported as 61% and the growth inhibition (at 50.0 µM) is reported as 88% (active).

With `CCS(=O)(=O)/C=C(\C#Cc1ccccc1)c1ccccc1` the growth inhibition [1] was 6%, the growth inhibition [2] was 94% (active) and the growth inhibition (at 50.0 µM) was 92.2% (active).

In the case of `CN(C)c1c([N+](=O)[O-])cc(N2C(=O)C=CC2=O)cc1[N+](=O)[O-]`, the growth inhibition [1] is reported as 80% (active), the growth inhibition [2] is reported as 96% (active) and the growth inhibition (at 50.0 µM) is reported as 90.7% (active).

With `FC(F)(F)C(C1=NC(C(F)(F)F)(C(F)(F)F)N=C(N2CCOCC2)O1)C(F)(F)F` the growth inhibition [1] was 51%, the growth inhibition [2] was 66% and the growth inhibition (at 50.0 µM) was 39.6%.

`Clc1ccc(-c2noc(CN3CCCCC3)n2)cc1` gave a growth inhibition [1] of -4%, a growth inhibition [2] of 24% and a growth inhibition (at 50.0 µM) of 67.3%.

For `CN(C)CCCNc1ccc(O)c2sc3ccccc3c(=O)c12`, the growth inhibition [1] was 0%, the growth inhibition [2] was 23% and the growth inhibition (at 50.0 µM) was 72% (active).

`Cc1ccc(/C=C2\CCCc3ccccc3C2=O)cc1` showed a growth inhibition [1] of 7%, a growth inhibition [2] of 23% and a growth inhibition (at 50.0 µM) of 55.1%.

With `Cc1c(C2CC(=O)NC2=O)c2ccccc2n1C` (configuration not stated) the growth inhibition [1] was 2%, the growth inhibition [2] was 3% and the growth inhibition (at 50.0 µM) was 7.8%.

With `Cc1c(C)n(-c2ccccc2)c2nc(S(C)(=O)=O)nc(S(C)(=O)=O)c12` the growth inhibition [1] was 31%, the growth inhibition [2] was 86% (active) and the growth inhibition (at 50.0 µM) was 87.2% (active).

With `Cc1c2c(c(O)c3c(O)cccc13)C(=O)C1(O)C(=O)C(C(N)=O)C(O)C(N(C)C)C1C2` (configuration not stated) the growth inhibition [1] was 70% (active), the growth inhibition [2] was 99% (active) and the growth inhibition (at 50.0 µM) was 99.1% (active).

With `O=C1CCCCCC1Cc1cc(O)c(CC2CCCCCC2=O)cc1O` (configuration not stated) the growth inhibition [1] was 8%, the growth inhibition [2] was 88% (active) and the growth inhibition (at 50.0 µM) was 35.2%.

With `C=C(c1ccccc1)[N+](=O)[O-]` the growth inhibition [1] was 67%, the growth inhibition [2] was 100% (active) and the growth inhibition (at 50.0 µM) was 99.2% (active).

In the case of `O=C(O)C(O)C(O)C(O)C(O)c1nc2ccccc2s1` (configuration not stated), the growth inhibition [1] is reported as 9%, the growth inhibition [2] is reported as 97% (active) and the growth inhibition (at 50.0 µM) is reported as 99% (active).
